# Assay results: PubChem BioAssay
# Active and inactive are the calls of the source.
# Key:
# [1] = E. coli DRC41 culture turbidity changes, primary screen, E. coli filamentation inducer project, strain DRC41, OD650, 48 h (AID 1152);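 also: E. coli MC1000 strain DRC41 lacking acrAB efflux pump and sulA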; conditions: E. coli DRC41 (acrAB sulA), higher = more signal, called active from +8 up or from −8 down
# [2] = small-molecule binders of probe aLefty1, primary screen, biochemical, small-molecule microarray, 635/667 nm fluorescence (AID 1153); conditions: higher = more signal;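 also: score merges spot fluorescence with signal-to-noise ratio from the scanned slide images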
# [3] = PSAC antagonists in infected red cells, primary screen, cell-based, P. falciparum Indochina, OD700, 1 h (AID 1154); conditions: P. falciparum Indochina infected RBC osmotic lysis, higher = more signal, called active from +8 up or from −8 down
# [4] = PSAC antagonists in infected red cells, primary screen, cell-based, P. falciparum Indochina, OD700, 2 h (AID 1155);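 also: lysis reports solute entry through the parasite surface anion channel PSAC; channel blockers reduce lysis of infected cells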; conditions: P. falciparum Indochina infected erythrocytes, osmotic lysis OD700; higher = more signal, called active from +8 up or from −8 down
# [5] = osmotic lysis modulators in infected erythrocytes, primary screen, PSAC antagonist project, cell-based, P. falciparum Indochina, OD700, 3 h (AID 1156); conditions: higher = more signal, called active from +8 up or from −8 down
# [6] = PSAC antagonists in infected red cells, primary screen, cell-based, P. falciparum Indochina, OD700, 18 h (AID 1157); conditions: P. falciparum Indochina infected erythrocytes, osmotic lysis OD700, 18 h; higher = more signal, called active from +8 up or from −8 down
# [7] = modulators of S6 phosphorylation in cells, primary screen, cell-based, A549, cytoblot, luminescence, serum-stimulated (AID 1158); conditions: A549 phospho-S6 cytoblot, 5 h, higher = more signal;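 also: serum-stimulated A549 lung adenocarcinoma cells; signal is phosphorylated S6 detected by cytoblot immunostaining with HRP secondary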
# [8] = target: NADPH oxidase 2 (Homo sapiens) (UniProt P04839); assay: NOX2-dependent H2O2 signal modulators, primary screen, NOX inhibitor project, cell-based, HEK293-NOX2, PMA-stimulated, Amplex Red fluorescence (AID 1159); conditions: 45 min, higher = more signal, called active from +8 up or from −8 down; also: test concentration not given here
# [9] = target: NADPH oxidase 4 (Homo sapiens) (UniProt Q9NPH5); assay: NOX4-dependent H2O2 signal modulators, primary screen, NOX inhibitor project, cell-based, HEK293-NOX4, tetracycline-induced, Amplex Red fluorescence (AID 1160); conditions: 45 min, higher = more signal, called active from +8 up or from −8 down
# [10] = target: NADPH oxidase 5 (Homo sapiens) (UniProt Q96PH1); assay: NOX5-dependent H2O2 signal modulators, primary screen, NOX inhibitor project, cell-based, HEK293-NOX5, Amplex Red fluorescence (AID 1161); conditions: HEK293-NOX5, ionomycin, 45 min, higher = more signal
# NADPH oxidase 5 (Homo sapiens), sequence (Q96PH1 whole entry, looked up): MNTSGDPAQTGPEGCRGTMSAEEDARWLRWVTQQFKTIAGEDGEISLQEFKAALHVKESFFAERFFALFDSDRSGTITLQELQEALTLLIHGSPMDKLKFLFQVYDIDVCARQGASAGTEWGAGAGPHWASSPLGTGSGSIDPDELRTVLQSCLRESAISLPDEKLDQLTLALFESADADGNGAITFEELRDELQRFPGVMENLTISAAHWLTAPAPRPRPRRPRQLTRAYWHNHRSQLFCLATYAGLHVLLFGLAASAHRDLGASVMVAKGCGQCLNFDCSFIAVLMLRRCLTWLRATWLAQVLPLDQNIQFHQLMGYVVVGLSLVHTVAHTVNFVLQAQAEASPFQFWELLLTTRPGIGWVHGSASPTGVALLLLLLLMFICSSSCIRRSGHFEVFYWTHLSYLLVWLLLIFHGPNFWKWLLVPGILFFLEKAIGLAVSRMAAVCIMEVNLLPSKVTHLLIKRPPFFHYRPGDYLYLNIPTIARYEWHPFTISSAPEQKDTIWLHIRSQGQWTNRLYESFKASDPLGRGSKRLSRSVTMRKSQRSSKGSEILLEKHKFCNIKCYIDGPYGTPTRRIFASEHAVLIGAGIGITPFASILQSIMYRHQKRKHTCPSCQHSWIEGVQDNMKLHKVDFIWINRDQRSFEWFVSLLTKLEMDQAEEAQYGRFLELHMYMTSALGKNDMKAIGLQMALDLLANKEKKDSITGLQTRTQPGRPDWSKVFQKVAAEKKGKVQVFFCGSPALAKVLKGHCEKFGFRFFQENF
# NADPH oxidase 2 (Homo sapiens), sequence (P04839 whole entry, looked up): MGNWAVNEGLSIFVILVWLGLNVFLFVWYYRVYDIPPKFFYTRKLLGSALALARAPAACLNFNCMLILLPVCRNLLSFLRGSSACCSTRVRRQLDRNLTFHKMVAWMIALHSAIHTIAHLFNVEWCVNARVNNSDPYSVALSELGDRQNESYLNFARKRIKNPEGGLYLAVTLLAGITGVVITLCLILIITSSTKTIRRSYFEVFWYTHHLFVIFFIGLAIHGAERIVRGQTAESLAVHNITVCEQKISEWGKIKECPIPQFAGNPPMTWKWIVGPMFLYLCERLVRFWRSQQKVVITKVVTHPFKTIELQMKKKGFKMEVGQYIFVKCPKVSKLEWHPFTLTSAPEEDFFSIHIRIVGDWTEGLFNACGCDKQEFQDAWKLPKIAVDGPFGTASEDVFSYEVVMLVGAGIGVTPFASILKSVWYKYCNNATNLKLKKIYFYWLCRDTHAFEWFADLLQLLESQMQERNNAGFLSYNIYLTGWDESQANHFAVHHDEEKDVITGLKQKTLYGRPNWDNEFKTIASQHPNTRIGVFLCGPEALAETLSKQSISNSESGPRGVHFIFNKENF
# NADPH oxidase 4 (Homo sapiens), sequence (Q9NPH5 whole entry, looked up): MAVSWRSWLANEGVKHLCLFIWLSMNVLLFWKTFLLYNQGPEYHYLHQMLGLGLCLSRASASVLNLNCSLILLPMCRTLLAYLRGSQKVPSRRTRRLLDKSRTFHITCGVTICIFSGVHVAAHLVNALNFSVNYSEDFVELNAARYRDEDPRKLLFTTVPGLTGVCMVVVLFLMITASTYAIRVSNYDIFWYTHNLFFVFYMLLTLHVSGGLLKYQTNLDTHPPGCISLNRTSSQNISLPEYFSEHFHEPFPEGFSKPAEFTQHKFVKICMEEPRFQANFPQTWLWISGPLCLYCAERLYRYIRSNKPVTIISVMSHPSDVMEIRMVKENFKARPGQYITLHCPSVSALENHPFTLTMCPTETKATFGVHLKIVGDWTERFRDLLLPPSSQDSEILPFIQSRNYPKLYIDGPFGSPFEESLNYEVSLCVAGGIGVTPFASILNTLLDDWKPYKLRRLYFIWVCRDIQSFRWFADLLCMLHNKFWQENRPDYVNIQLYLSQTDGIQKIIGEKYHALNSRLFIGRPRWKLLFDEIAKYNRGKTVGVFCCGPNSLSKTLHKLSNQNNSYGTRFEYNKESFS
SMILES,z-score [1],composite z-score [2],z-score [3],z-score [4],z-score [5],z-score [6],z-score [7],z-score [8],z-score [9],z-score [10]
O=C1NC(=O)C2C1C=CC(C(O)c1cccs1)N2Nc1ccccn1 (stereo not given),0.218 (inactive),-0.0035,0.624 (inactive),0.253 (inactive),-0.285 (inactive),0.853 (inactive),-0.726,0.659 (inactive),-1.32 (inactive),-0.795
COCCCNC(=O)[C@]1(Cc2ccccc2N=[N+]=[N-])N=C(c2ccc(OCCCO)cc2)O[C@@H]1c1ccccc1CN=[N+]=[N-],0.871 (inactive),0.766,28.1 (active),21.2 (active),3.17 (inactive),2.71 (inactive),1.97,-0.888 (inactive),0.4 (inactive),-0.209
CCCCC(=C=CC[C@H](O)c1ccccc1OCCO)C[C@H](O)c1cc(Cl)cc(Cl)c1O,-0.0999 (inactive),-0.0989,15.9 (active),2.79 (inactive),-0.179 (inactive),1.46 (inactive),0.276,-0.565 (inactive),-1.5 (inactive),-2.02
COC(=O)c1nc2oc1CC[C@@H](CO)NC(=O)N(C)Cc1cn(nn1)C[C@H](Cc1ccccc1)NC2=O,2.75 (inactive),-0.145,1.53 (inactive),0.394 (inactive),0.864 (inactive),0.0148 (inactive),0.225,-0.454 (inactive),0.917 (inactive),0.398
C=C(/C(=C/C[C@@H](OC(C)=O)c1ccc(CO)o1)c1cnc2ccccc2c1)C(C)C,0.727 (inactive),-0.147,4.83 (inactive),1.28 (inactive),1.74 (inactive),0.332 (inactive),1.04,0.334 (inactive),-1.99 (inactive),-0.957
COCCn1c(C(=O)N2CCCC2)cc2c1C[C@H]1CN(C(=O)c3ccccc3)[C@@](Cc3ccc(OC)cc3)(C(=O)OC)[C@@H]21,0.223 (inactive),1.15,2.9 (inactive),-0.51 (inactive),-0.778 (inactive),-1.96 (inactive),2.69,0.121 (inactive),0.435 (inactive),-4.54
CCN(CC)c1ccc(N2CC=CC34O[C@@H]5/C=C\CCCOC(=O)C5[C@H]3C(=O)N(CCCO)[C@@H]4C2=O)cc1 (stereo not given in full),-0.522 (inactive),0.235,1.78 (inactive),0.225 (inactive),-0.462 (inactive),0.308 (inactive),-0.219,0.024 (inactive),0.558 (inactive),0.931
[N-]=[N+]=NCc1ccccc1C[C@@]1(C(=O)NCc2ccccc2)N=C(c2ccc(OCCCO)cc2)O[C@@H]1c1ccccc1CN=[N+]=[N-],0.561 (inactive),0.7,26.1 (active),15.3 (active),1.58 (inactive),1.87 (inactive),-0.633,-1.03 (inactive),-0.17 (inactive),-0.353
CC(C)N1C(=O)c2ccccc2[C@](C)(C(=O)NCCCN(C)C)[C@@H]1c1ccc(CO)cc1,0.0259 (inactive),0.0201,2.5 (inactive),0.347 (inactive),0.766 (inactive),0.4 (inactive),0.564,0.288 (inactive),0.893 (inactive),1.15
CC(c1ccccc1)C(O)C1C=CC2C(=O)N(Cc3ccccc3)C(=O)C2N1n1cnnc1 (stereo not given),-2.13 (inactive),-0.13,1.78 (inactive),0.975 (inactive),0.0175 (inactive),0.929 (inactive),-0.396,-0.217 (inactive),-1.09 (inactive),-1.02
O=C1OCC=C[C@H]2OC34C=CCN(Cc5ccccc5)C(=O)[C@H]3N(CCCO)C(=O)[C@@H]4[C@@H]12 (stereo not given in full),2.57 (inactive),1.27,0.599 (inactive),-1 (inactive),1.01 (inactive),-1.05 (inactive),0.833,-0.548 (inactive),-1.29 (inactive),-1.17
[N-]=[N+]=Nc1ccccc1C[C@]1(C(=O)N2CCCCC2)N=C(c2ccc(OCCCO)cc2)O[C@H]1c1ccccc1N=[N+]=[N-],-0.866 (inactive),0.568,30.1 (active),28.3 (active),2.73 (inactive),7.18 (inactive),-0.359,-2.39 (inactive),0.341 (inactive),-1.08
CCCCCN1CC=CC23O[C@@H]4C=CCCOC(=O)C4[C@H]2C(=O)N(CCCO)[C@@H]3C1=O (stereo not given in full),2.03 (inactive),-0.151,-0.235 (inactive),-1.49 (inactive),1.17 (inactive),-1.02 (inactive),0.655,-1.16 (inactive),-1.08 (inactive),-0.705
O=P(NCC1(CC2(c3ccccc3)CO2)CC1)(c1ccccc1)c1ccccc1 (stereo not given),-0.569 (inactive),0.315,0.0174 (inactive),-0.505 (inactive),0.424 (inactive),0.297 (inactive),-0.242,-0.024 (inactive),0.266 (inactive),-2.9
O=C(CS)NCCCCCNC(=O)[C@H]1C[C@H]2C(=O)N[C@@H](Cc3ccccc3)C(=O)N2[C@H]1c1cccc(OCCO)c1,1.77 (inactive),0.373,3.03 (inactive),0.724 (inactive),-2 (inactive),0.425 (inactive),0.9,1.69 (inactive),1.34 (inactive),0.687
Cc1cc(C)c(C(O)C2C=CC3C(=O)NC(=O)C3N2Nc2ccccn2)c(C)c1 (stereo not given),-1.14 (inactive),0.469,1.02 (inactive),0.742 (inactive),-0.0209 (inactive),1.07 (inactive),-1.25,-1.49 (inactive),-1.33 (inactive),-2.12
O=C1C[C@@](C(=O)O)(c2ccc([N+](=O)[O-])cc2)[C@@H](c2ccc(CO)cc2I)N1C1CCCCC1,1.52 (inactive),0.208,17.5 (active),2.77 (inactive),3.02 (inactive),0.202 (inactive),1.84,1.46 (inactive),-2.82 (inactive),-1.78
O=C1C2C=CC(C(O)CCc3ccccc3)N(Nc3ccccc3)C2C(=O)N1c1ccccc1 (stereo not given),-1.7 (inactive),0.767,1.9 (inactive),1.32 (inactive),0.624 (inactive),1.42 (inactive),-1.06,-1.26 (inactive),-5.33 (inactive),-1.45
C=C[C@H](C)[C@H](OC(=O)Nc1ccc(OC)cc1)c1ccc(O)c2ccccc12,-0.222 (inactive),0.0313,1.71 (inactive),0.435 (inactive),-0.554 (inactive),-0.187 (inactive),0.486,-5.39 (inactive),-1.77 (inactive),-0.256
COc1ccc(C(=O)Nc2cccc(CN3C(=O)[C@@]4(O[C@@H](CC(=O)N5Cc6ccccc6C[C@H]5CO)[C@H]([Si](C)(C)c5ccc(OC)cc5)[C@H]4C)c4ccccc43)c2)cc1,-0.333 (inactive),0.139,4.24 (inactive),1.49 (inactive),0.712 (inactive),0.768 (inactive),1.33,-1.03 (inactive),0.0938 (inactive),-0.713
COc1ccc([Si](C)(C)[C@H]2[C@H](CCO)O[C@@]3(C(=O)N(Cc4ccccc4)c4ccc(N5C(=O)COc6ccccc65)cc43)[C@@H]2C)cc1,0.592 (inactive),0.167,5.33 (inactive),2.16 (inactive),1.3 (inactive),1.65 (inactive),2.08,-1.74 (inactive),1.53 (inactive),0.595
CN1C(=O)C2C=CC(C(O)C=Cc3ccc([N+](=O)[O-])cc3)N(N3CCCCC3)C2C1=O (stereo not given),-1.54 (inactive),1.11,2.72 (inactive),0.962 (inactive),0.714 (inactive),1.02 (inactive),-0.9,-0.542 (inactive),-0.397 (inactive),-1.25
[N-]=[N+]=NCc1ccccc1C[C@]1(C(=O)NCC(O)CO)COC(c2ccc(OCCCO)cc2)=N1 (stereo not given in full),0.896 (inactive),0.746,24.8 (active),10.2 (active),3.96 (inactive),0.91 (inactive),-0.0894,-2.99 (inactive),-0.28 (inactive),-2.11
CN(C)CCCC[C@@H]1NC(=O)[C@@H]2C[C@H](C(=O)NCc3ccc(F)cc3)[C@H](c3cccc(OCCO)c3)N2C1=O,-0.179 (inactive),0.19,5.87 (inactive),0.995 (inactive),-1.39 (inactive),0.546 (inactive),0.612,1.85 (inactive),1.37 (inactive),1.55
C[N+](C)(C)CCCC[C@@H]1NC(=O)[C@@H]2C[C@H](C(=O)NCCCCCCNC(=O)CS)[C@H](c3cccc(OCCO)c3)N2C1=O,-0.0169 (inactive),-0.012,5.87 (inactive),1.39 (inactive),-0.293 (inactive),0.644 (inactive),0.133,1.85 (inactive),1.12 (inactive),1.45
CN(C)CCCC[C@@H]1NC(=O)[C@@H]2C[C@H](C(=O)NCCCCCCN)[C@H](c3ccc(O)cc3)N2C1=O,-0.337 (inactive),1.37,1.98 (inactive),0.288 (inactive),1.28 (inactive),0.229 (inactive),-0.648,1.46 (inactive),-0.964 (inactive),1.01
COc1ccc([Si](C)(C)[C@@H]2[C@@H](CCn3cc([C@H](O)c4ccccc4)nn3)O[C@]3(C(=O)N(C)c4ccccc43)[C@H]2C)cc1,-0.702 (inactive),-0.101,4.2 (inactive),0.579 (inactive),1.51 (inactive),0.325 (inactive),0.416,1.62 (inactive),0.689 (inactive),-1.55
